The values below come from the OligoGym collection.
Further: reference of the scale not given here.

The target in one test is FZR1. The test is described as follows: pooled miR-30 sensor sort-seq; sequence = guide strand. The settings on record: shRNA.
TCATTCTGGATGACGATCTGGC came in with a sensor-assay potency score (higher = more potent) of 0.47.

In turn, AACATGGACAGCTTCTTCCCTG had a sensor-assay potency score (higher = more potent) of -0.261.

For TTCTGTGAGTAGCCGTGCGTGC, the sensor-assay potency score (higher = more potent) was -1.08.

As for TGAGACTCCAGGATCCTCCAGG, the sensor-assay potency score (higher = more potent) is -0.492.

For TGTCCTGTCAGCGTGTTCCAGA, the sensor-assay potency score (higher = more potent) is -0.846.

TACACTGCAGTGGTTGTCCTGT returned a sensor-assay potency score (higher = more potent) of -0.434.

With TCTGGTTCTGTGAGTAGCCGTG, the sensor-assay potency score (higher = more potent) is -0.152.

With TTCTCATTCTCGTTAATCCTGT, the sensor-assay potency score (higher = more potent) was -0.581.

With TCTGTGGACCACTTGAGCCCGC, the sensor-assay potency score (higher = more potent) was -0.976.

Take TGAGAGGTCACAGAGCCGCGTC: the sensor-assay potency score (higher = more potent) is -0.649.

TTTGTCGAACGGGTTTTGCTAA: the sensor-assay potency score (higher = more potent) was -0.856.

A further test concerns the target GAA. The description is as above. The settings on record: shRNA.
Sequence TTCACGATCGTGTTATTCCTGG came in with a sensor-assay potency score (higher = more potent) of -0.238.

TTGTGGTTCCGCATGAAGGGGT yielded a sensor-assay potency score (higher = more potent) of -0.144.

Regarding TTCATGTCAATCCACATGCCGT, the sensor-assay potency score (higher = more potent) was -0.999.

For TAGTCCAGGTCGTTCCACTGGA, the sensor-assay potency score (higher = more potent) is -0.244.

Consider TAACACAGAGCAGCCCTCCAGG, for which the sensor-assay potency score (higher = more potent) is -0.565.

For TTGTGCAGGTTGTAGTGTGTGG, the sensor-assay potency score (higher = more potent) was -0.0928.

The sequence TGAACGTGAAGTCCCTCCGGGA yielded a sensor-assay potency score (higher = more potent) of -0.701.

Sequence AATCTTATTAACACAGAGCAGC showed a sensor-assay potency score (higher = more potent) of -1.53.

As to TAGAGGTTCGCACCGGGCGTGG, the sensor-assay potency score (higher = more potent) is -1.37.

Regarding TTTAGAATCTCCCAAGTCCTGT, the sensor-assay potency score (higher = more potent) is 0.11.

The sequence TTTGCAGGGATGTAGCAACAGC returned a sensor-assay potency score (higher = more potent) of -1.16.

Consider TAAACTGCAGGATTTCTGGCAC, for which the sensor-assay potency score (higher = more potent) was -0.0629.

As for TTAAGATTTAGAATCTCCCAAG, the sensor-assay potency score (higher = more potent) was -0.492.

In turn, TTAAACTGCAGGATTTCTGGCA gave a sensor-assay potency score (higher = more potent) of 0.151.

Consider TTGTTGAACGTGAAGTCCCTCC, for which the sensor-assay potency score (higher = more potent) amounted to 0.0246.

The sequence TTGATCGTGAAGTGGAGGCGGT yielded a sensor-assay potency score (higher = more potent) of -0.412.

TTCTCCAGCTTGTAGCTGGGGT showed a sensor-assay potency score (higher = more potent) of -0.57.

In turn, TACAATCTTATTAACACAGAGC came in with a sensor-assay potency score (higher = more potent) of -0.86.

Consider TTGAACGTGAAGTCCCTCCGGG, for which the sensor-assay potency score (higher = more potent) turned out to be 0.671.

With TTTGATCGTGAAGTGGAGGCGG, the sensor-assay potency score (higher = more potent) worked out at 0.187.

Take TACTGCTGCACCACGCTCTTGG: the sensor-assay potency score (higher = more potent) stood at 0.362.

Regarding TTAGCTGGATCTTTGATCGTGA, the sensor-assay potency score (higher = more potent) turned out to be 0.689.

In turn, TCCTCGGAGAACTCCACGCTGT yielded a sensor-assay potency score (higher = more potent) of -1.76.

TTGGTGTCGGGGCTGTAGGTGA returned a sensor-assay potency score (higher = more potent) of -0.824.

The next test has as its target GAB3. The description is as above. Conditions: shRNA.
The sequence TAGTACTCCAAGACATCGGGGT registered a sensor-assay potency score (higher = more potent) of 0.697.

Sequence TTGCTGGAGTGCTTGTTCCTGT yielded a sensor-assay potency score (higher = more potent) of -0.331.

The sequence TTGCAGACCTGACTGATGCTGT returned a sensor-assay potency score (higher = more potent) of 0.324.

As for TTTTCTATCTCCAATCTGGTGT, the sensor-assay potency score (higher = more potent) was determined as 0.0351.

For the sequence TTGACCTGTGTTGACCATCAGT, the sensor-assay potency score (higher = more potent) was -0.72.
